Hit rate of the full screen: of about 69,000 compounds, about 8,600 (12%) showed an effect of 50% or more. Many of the other results were omitted from the sample, so strong results are more common in it than they were.

The subject of the test is Plasmodium berghei. In words: Screen against P. berghei liver stage (PbLuc), transformed with Luciferase, at 10uM. The test is classed as functional, HepG2. The note with it: tested at 10 uM.
For `CC(C)[C@H]1COC(=O)N1CC(=O)N(C)CCCn1cccn1`, the INHIBITION was found to be 42.1%.
Turning to `O=C(C1CCCC1)N1CC2(CCNC2)OCc2ccccc21` (stereo not drawn), the INHIBITION is reported as 11%.
The same measure for `Cc1ncsc1CN1CC[C@H]2OCC[C@@]2(C(=O)N2CCOCC2)C1`: 11.4%; for `O=C(O)CCC(=O)N1CCN(CC2CC2)c2ncccc2C1`: 82%.
For the compound `Cc1nnc([C@H]2C[C@H]3OCC[C@H]3N(S(=O)(=O)N(C)C)C2)o1`, the INHIBITION turned out to be 54.1%.
The same measure for `Cc1cn[nH]c1C1COCCN1C(=O)c1cc(F)ccc1F` (stereo not drawn): 22.8%; for `Cc1[nH]ccc1C(=O)N1CCCC(c2ccc(C(=O)O)cc2)C1` (stereo not drawn): 2.7%; for `O=C(C1CCCC1)N1CCC(c2ncc3c(n2)CCNC3)C1` (stereo not drawn): -32.2%.
Next, `Cn1nnnc1SCCC(=O)NCC1Cc2ccccc2O1` (stereo not drawn): -0.554%; `CCn1cc(NC(=O)NCc2ccc(CN3CCOCC3)cc2)cn1`: 30.2%.
The same measure for `Cc1noc(C[C@@H]2COC[C@H]3CN(S(C)(=O)=O)C[C@@H]23)n1`: 26.5%.
Take `O=C(c1ccccn1)N1CC[C@@H](N2CCOCC2)[C@@H]1Cc1ccccc1`: the INHIBITION was determined as 39.2%.
The same measure for `Oc1ccc(Cl)cc1CNCc1cccc(C(F)(F)F)c1`: 27.4%; for `Cc1cnn(CCC(=O)N2CCN(C(=O)C3CC3)[C@@H]3CS(=O)(=O)C[C@@H]32)c1`: 3%.
The same measure for `Cc1ncsc1C(=O)N1CCN(Cc2ccccc2)CC1C` (stereo not drawn): 23.8%; for `Cn1cccc1C(=O)NC(C)(C(N)=O)c1cccc(C(F)(F)F)c1` (stereo not drawn): 61.1%.
Turning to `CCc1nnc(Nc2cccc(C3CCN(C(C)=O)CC3)n2)s1`, the INHIBITION is -28.6%.
The same measure for `Cc1ccc(CNC(=O)c2ccc(F)cc2)o1`: 0.868%; for `Cc1cncnc1C1CCN(CCO)CC1`: -20.6%; for `CC(C)CS(=O)(=O)CC(=O)NC(C)c1nnc2n1CCC2` (stereo not drawn): 31.3%.
Consider `COCCOC1CCN(C(C(=O)O)c2ccc3c(c2)OCO3)CC1` (stereo not drawn), for which the INHIBITION is on record as 14.9%.
Next, `CCO[C@@H]1CO[C@@]2(CCCN(S(=O)(=O)c3cccnc3)C2)C1`: 30.7%; `O=C(Cn1cccn1)N1CCC(c2nnc(-c3ccsc3)o2)CC1`: 23.55%.
Consider `Cc1nc(N2CCC(C(O)c3nccn3C)CC2)c2nc(C)oc2n1` (stereo not drawn), for which the INHIBITION is on record as 42.1%.
The same measure for `Cc1cccn2c(CC(=O)N3CCC(Oc4ncccn4)CC3)cnc12`: -30.3%.
In the case of `CN1CC[C@]2(CN(CC3CC3)C[C@H]2c2ccccc2)C1=O`, the INHIBITION was determined as 52.4%.
Next, `O=C(c1ccco1)N1CCO[C@@H]2CN(Cc3nccs3)CC[C@@H]2C1`: -5.89%; `CCc1ccccc1OC1CN(C(=O)c2ccnc(OC)c2)C1`: 61.1%.
The same measure for `Cc1cnc(Nc2nccnc2C2CCN(C)CC2)s1`: 7.39%.
Next, `Cc1ccc(CC2COCCN(Cc3ccccc3)C2)nc1` (stereo not drawn): 35%.
Consider `O=C(NC[C@]1(O)CN(Cc2ccc(F)cc2)C[C@H]1O)c1ccccn1`, for which the INHIBITION was 18.9%.
For the compound `Cc1cnc2[nH]c(C(F)(F)F)c(CN3CCCC(CO)C3)c2c1` (stereo not drawn), the INHIBITION came out at 50.8%.
The same measure for `O=C(NC1CC1)c1nc(Cn2c(C(F)F)nc3ccccc32)no1`: 54.8%; for `CS(=O)(=O)NC[C@@H]1OC[C@H]2CN(C(=O)c3ccccn3)CC[C@H]21`: -2.17%; for `CC(=O)NCCCNC(=O)N1CCN(c2cc(F)ccc2F)CC1`: -15%.
The same measure for `Cc1nc(CCN2CCCCC2)n(-c2ccc(F)cc2)n1`: -8.19%; for `COc1cccc(CN2C[C@@H]3CC[C@@](O)(c4ccccn4)[C@@H]3C2)c1OC`: 24.8%; for `CSc1c(CC(=O)O)n(C)c2ccccc12`: -9.98%.
Next, `Cn1c(=NC(=O)CSCC(=O)Nc2nccs2)sc2ccccc21`: 32.8%.
In the case of `Cc1cc(Nc2ccc(F)cn2)cc(C2CCCN2)n1` (stereo not drawn), the INHIBITION is reported as 34.9%.
Consider `Cc1nn(C)c(Cl)c1C1CCCN1C(=O)c1cccc(C#N)c1` (stereo not drawn), for which the INHIBITION worked out at -38.7%.
The same measure for `OCCOc1ccc(NCc2cc(F)cc3cccnc23)cn1`: -116%; for `CCN(CC1CN(CC2CCC2)CCO1)c1cccnn1` (stereo not drawn): 62.8%.
The same measure for `CCS(=O)(=O)NCc1cc(Br)c(OC)c(OC)c1`: 51.3%; for `Cc1cnc(-c2nc(C3CCN(Cc4ccccc4O)CC3)no2)cn1`: 23.7%; for `Cc1ccc(S(=O)(=O)Nc2ccc(=O)n(C)c2)c(Br)c1`: 77%.
Next, `CCc1ccccc1NC(=O)CCc1cnn(C)c1`: 34.2%; `CC(C)N(C)C(=O)c1ccc(CNc2ncc(C#N)cc2Cl)cc1`: 44.5%.
In the case of `COC(=O)c1cc2c(OC)c(C)c(OC)cc2[nH]1`, the INHIBITION is on record as -1.45%.
In the case of `O=C(NCc1cc[nH]n1)N1CCN(c2ccccc2Cl)CC1`, the INHIBITION worked out at 39.2%.
`COC(=O)c1sccc1S(=O)(=O)N1CCC(Oc2ncccc2Cl)CC1`: the INHIBITION is 38.5%.
The same measure for `Fc1cccc(-n2ccc(CN3CCCC3Cn3cccn3)n2)c1` (stereo not drawn): -31.8%; for `c1ccc(-c2cnc(CN3CCCC3Cn3cccn3)o2)cc1` (stereo not drawn): 40.9%; for `CO[C@@H]1CC[C@@H](NS(=O)(=O)c2cn(C)nc2C)[C@H]1O`: 33.8%.
The same measure for `O=C(NCCN1CCC(c2cccs2)CC1)c1ccc(F)cc1Cl`: 56.6%.
The same measure for `CC(=O)N1CCCCC12CCCN(Cc1ccco1)C2` (stereo not drawn): 28.4%; for `CCCN1CCCN(C(=O)c2ccc(Oc3cccnc3)cc2)CC1`: 61%.
On to `Cc1ccc(CNCc2ccc(N3CCC(CO)CC3)nc2)c(C)c1`, for which the INHIBITION was 58.7%.
